BAZ2B inh: blocks human BAZ2B; Q9UIF8; AlphaScreen BAZ2B-H3K14Ac peptide displacement; 360,000 compounds, 4.4% hits; AID 504333; Potency, µM (titrated, usually from 114 µM), most hits filed as inhibitors; further: nearly all actives have a fitted effect of over 60% in size
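In this displacement format the biotinylated H3(5-23) peptide acetylated at Lys14 serves as ligand at 50 nM, with BAZ2B at 50 nM in PBS pH 7.4 containing 0.01% Tween-20. Donor and acceptor beads are 10 ug/mL final.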
JMJD2A Tudor: JMJD2A Tudor domain (human) inhibition | AlphaScreen JMJD2A-Tudor / H3K4me3 peptide binding | O75164 | Potency, µM (titrated, usually from 114 µM), actives largely listed as inhibitors | 390,000 compounds, 4.4% hits | AID 504339; further: nearly all actives have a fitted effect of over 50% in size
Target sequence (O75164 whole entry, looked up, the tested form may be a part): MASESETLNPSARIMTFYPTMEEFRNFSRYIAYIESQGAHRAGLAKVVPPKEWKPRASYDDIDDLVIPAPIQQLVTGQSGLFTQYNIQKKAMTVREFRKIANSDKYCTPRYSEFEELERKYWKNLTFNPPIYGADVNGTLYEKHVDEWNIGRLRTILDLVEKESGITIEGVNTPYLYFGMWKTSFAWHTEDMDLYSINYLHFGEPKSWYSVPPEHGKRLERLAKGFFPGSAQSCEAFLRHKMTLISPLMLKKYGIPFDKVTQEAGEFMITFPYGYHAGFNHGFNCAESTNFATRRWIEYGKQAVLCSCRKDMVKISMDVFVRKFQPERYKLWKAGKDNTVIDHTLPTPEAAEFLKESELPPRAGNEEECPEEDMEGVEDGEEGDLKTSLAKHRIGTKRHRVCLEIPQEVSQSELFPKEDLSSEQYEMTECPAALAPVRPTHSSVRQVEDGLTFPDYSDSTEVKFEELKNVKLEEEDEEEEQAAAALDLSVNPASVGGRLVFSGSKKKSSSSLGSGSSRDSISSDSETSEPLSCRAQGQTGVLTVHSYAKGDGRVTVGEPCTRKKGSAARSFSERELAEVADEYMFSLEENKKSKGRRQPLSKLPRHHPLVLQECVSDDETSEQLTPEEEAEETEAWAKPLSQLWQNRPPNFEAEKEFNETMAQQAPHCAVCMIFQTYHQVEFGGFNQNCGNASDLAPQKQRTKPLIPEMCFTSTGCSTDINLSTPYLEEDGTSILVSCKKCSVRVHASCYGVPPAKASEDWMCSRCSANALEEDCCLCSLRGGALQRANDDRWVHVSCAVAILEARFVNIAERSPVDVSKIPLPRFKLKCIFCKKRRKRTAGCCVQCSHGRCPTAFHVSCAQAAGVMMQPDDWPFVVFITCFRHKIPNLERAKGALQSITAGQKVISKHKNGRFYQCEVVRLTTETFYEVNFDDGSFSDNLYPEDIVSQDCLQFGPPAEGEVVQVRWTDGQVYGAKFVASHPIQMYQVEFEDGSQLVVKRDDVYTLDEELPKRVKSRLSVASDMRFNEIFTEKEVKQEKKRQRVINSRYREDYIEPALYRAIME
G9a inh: inhibitors of human histone lysine methyltransferase G9a; Q96KQ7; G9a H3K9 monomethylation, AlphaScreen, 2 h; Potency, µM (series often up to 102 µM), actives largely listed as inhibitors; 350,000 compounds, 8.8% hits; further: nearly all actives have a fitted effect of over 75% in size
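Readings reflect AlphaScreen signal from monomethyl-H3K9 antibody detection. HMT at 20 nM; substrate b-H3K9 500 nM; cofactor SAM 20 uM; 2 h RT reaction; compounds tested as titrations in qHTS with 15 min preincubation.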
L3MBTL1 block: L3MBTL1 (human) inhibition; Potency, µM (doses to about 57.1 µM), most hits filed as inhibitors; AlphaScreen L3MBTL1–H3K9me1 peptide binding; AID 485360; Q9Y468; 230,000 compounds, 0.66% hits; further: nearly all actives have a fitted effect of over 60% in size
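AlphaScreen assay: L3MBTL1 (50 nM final) was preincubated 30 min at room temperature with biotinylated H3(1-15)K9me1 peptide (75 nM final), then 30 min with library compounds; streptavidin donor and nickel chelate acceptor beads (10 ug/mL final) added, 30 min dark.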
HP1b binding inh: inhibitors of HP1-beta chromodomain binding to methylated histone tails; 390,000 compounds, 0.56% hits; P83916; Potency, µM (doses to about 114 µM), hits mostly inhibitors; AID 540317; AlphaScreen HP1-beta / biotin-H3K9me3 peptide binding; further: nearly all actives have a fitted effect of over 70% in size
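HP1-beta protein (50 nM final) preincubated 30 min at room temperature with biotinylated H3(1-18)K9me3 peptide (50 nM) in PBS pH 7.4, 0.01% Tween-20, then compound added for 30 min. AlphaScreen streptavidin donor/nickel chelate acceptor beads (10 ug/mL final), 30 min dark, luminescence read.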
Of the large screens only hits and unclear results are named; the others gave an inactive call. This is a sample that favours compounds with a hit; in the whole collection about 11% have one here. The call rests on the fitted dose curve; in most records, active means well fitted inhibition curve with a large enough effect; inconclusive means small, poorly fitted or top-dose-only effect; inactive means no such curve, though single readings can be large or run the other way.

O=C(COc1ccc(Cl)cc1)OCc1csc(Nc2ccccc2)n1	G9a inh 10µM
NC(N)=Nc1nc(CSCC/C(N)=N/S(N)(=O)=O)cs1	JMJD2A Tudor 22µM
COc1ccc(-c2noc(N(c3ccc(F)c(Cl)c3)c3nc(-c4ccc(OC)c(OC)c4)no3)n2)cc1OC	none (no result: L3MBTL1 block)
CC1CCc2ccccc2N1CC(=O)Nc1cccc(S(=O)(=O)N2CCCC2)c1 (stereo unspecified)	JMJD2A Tudor inconclusive, G9a inh 20µM
CCSC1=C(C#N)C(c2cccc(OC)c2)CC(=O)N1 (stereo unspecified)	G9a inh inconclusive
COc1ccc(N2CC(C(=O)Nc3ccccc3C(=O)NCc3ccco3)CC2=O)cc1 (stereo unspecified)	none
COc1ccc(OC)c(N(CC(=O)NCc2ccccc2)S(=O)(=O)c2ccccc2)c1	G9a inh inconclusive (no result: L3MBTL1 block)
CCOC(=O)c1[nH]c(C)c(/C(O)=C2\C(=O)C(=O)N(CCCn3ccnc3)C2c2ccncc2)c1C (stereo unspecified)	BAZ2B inh inconclusive, JMJD2A Tudor 35µM, G9a inh 50µM
Clc1ccc(OCCN2CCCCC2)c(Cl)c1	BAZ2B inh 50µM, JMJD2A Tudor 5.6µM, G9a inh 11µM, HP1b binding inh 45µM (no result: L3MBTL1 block)
N#CCC(=O)Nc1ccc(C(=O)OCC(=O)N2CCCC2=O)cc1	G9a inh inconclusive
COc1ccc(C(CNC(=O)c2ccc(-c3ccccc3Cl)o2)N2CCOCC2)cc1 (stereo unspecified)	BAZ2B inh inconclusive, G9a inh 44.7µM
Cc1cnc2c(c1SCC(=O)Nc1ccc(F)cc1F)c(=O)n(C)c(=O)n2C	none (no result: L3MBTL1 block)
O=C(Cc1cccs1)NNC(=S)NC(=O)c1ccc(F)c(F)c1	G9a inh inconclusive
CN(CC(=O)Nc1cccc(F)c1)CC(=O)Nc1ccccc1Oc1ccccc1	BAZ2B inh 25µM, JMJD2A Tudor 10µM, G9a inh 8.9µM, HP1b binding inh inconclusive (no result: L3MBTL1 block)
COc1ccc(C(=O)NCCc2c[nH]c3ccccc23)cc1OC	none (no result: G9a inh)
Ic1ccc(N2CCN(Cc3c[nH]c4ncccc34)CC2)cc1	BAZ2B inh 50µM, JMJD2A Tudor 89µM, G9a inh 24µM
Cc1ccc(C(=O)N2CCc3cc(CNC(=O)c4ccccc4F)ccc32)cc1	none (no result: L3MBTL1 block)
O=C(OC(C(=O)NC1CCCCC1)c1ccccn1)c1cccs1 (stereo unspecified)	none
O=C(Nc1ccc(F)c([N+](=O)[O-])c1)c1ccc2c(c1)C(=O)OC2=O	G9a inh inconclusive (no result: JMJD2A Tudor, HP1b binding inh)
O=c1c2ccccc2nc(-c2ccc(Cl)cc2)n1CCCCOc1ccc(F)cc1	none (no result: L3MBTL1 block)
CCc1ccc(CNC(=O)CN2C(=O)CCn3nc(-c4cn(C)c5ccccc45)cc32)cc1	JMJD2A Tudor inconclusive (no result: L3MBTL1 block)
CC(=O)N=Cc1c(C)c(C#N)c(=O)n(C)c1O	G9a inh 45µM (no result: L3MBTL1 block)
C=CCN(C)CC/C=C1\c2ccccc2CSc2ccccc21	JMJD2A Tudor inconclusive
C=CCC[C@@H](Cc1ccc(F)cc1)C(=O)OC[C@@H](Cc1ccccc1)NC(=O)[C@@H](CC=C)CC(=O)N[C@@H](CO)Cc1ccccc1	none (no result: BAZ2B inh, G9a inh)
O=C(C1CC(c2ccccc2O)=NO1)N1CCCCC1 (stereo unspecified)	BAZ2B inh inconclusive, JMJD2A Tudor 89µM, G9a inh inconclusive (no result: L3MBTL1 block)
COc1ccc(N2CC(C(=O)Nc3nnc(SCC(=O)N4CCCC4)s3)CC2=O)cc1 (stereo unspecified)	none (no result: G9a inh, L3MBTL1 block)
COc1cccc(OCCCN2CCCCC2)c1	none
CC(=O)Nc1ccc(NS(=O)(=O)c2ccc3[nH]c(=O)[nH]c3c2)cc1	none
Cc1ccn2c(Nc3c(C)cccc3C)c(-c3ccc(Cl)s3)nc2c1	BAZ2B inh 5.62µM, JMJD2A Tudor inconclusive, G9a inh 7.08µM, HP1b binding inh inconclusive (no result: L3MBTL1 block)
CCOC(=O)C1=C(O)/C(=C/c2ccc(CNC(=O)C(=O)Nc3ccc(C)cc3)o2)N=C1C	BAZ2B inh 50µM, G9a inh 32µM (no result: L3MBTL1 block)
CCCCNCCOCCOc1ccc(Cl)cc1Br	BAZ2B inh 79µM, JMJD2A Tudor 4.5µM, G9a inh 7.9µM
Cc1onc(-c2ccccc2)c1C(=O)N/N=C/c1c[nH]c2ccccc12	BAZ2B inh inconclusive, JMJD2A Tudor inconclusive, HP1b binding inh 45µM
CCOC(=O)C1=C(C)N=c2s/c(=C/c3ccc(OCC(=O)O)cc3)c(=O)n2C1c1ccc(SC)cc1 (stereo unspecified)	BAZ2B inh 35µM, L3MBTL1 block inconclusive (no result: JMJD2A Tudor, G9a inh, HP1b binding inh)
CCOc1ccc(OCCC(=O)NNC(=O)c2nn(C)c(=O)c3ccccc23)cc1	BAZ2B inh 71µM, JMJD2A Tudor inconclusive, G9a inh inconclusive (no result: L3MBTL1 block)
O=C1OCCN/C1=C\C(=O)c1ccc(Cl)cc1	JMJD2A Tudor inconclusive, G9a inh 56µM

Screening data (PubChem)
